The record followed here is PubChem BioAssay AID1626 (SRMLSC, 2009).

Molecules are shown by their SMILES. Hit rate of the full screen: of about 220,000 compounds, about 2,000 (0.91%) were called active. Not shown: some 2% with an inconclusive outcome. Rule as the data show it: inconclusive = inhibition above about 80% without an active follow-up result; inactive = below that; test concentration not stated here. Not all results are given here. Entries with a potency or affinity are not part of this list.

The experiment can be described thus: M. tuberculosis H37Rv growth inhibitors, H37Rv strain (AID 1626).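 Also: bacteria incubated seven days before Alamar blue readout; 0% = bacteria only wells and 100% = bacteria with antibiotic wells.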 The following applies: stronger effect = higher value, concentration not given here.
The term inhibition denotes the change of the read-out against control, counted positive when it falls. For `CCOc1ccccc1NC(=O)CN1C(=O)COc2ccc(Cl)cc21`, the inhibition is -3.19% (inactive).

Take `Cc1cc(CNC(=O)Cn2nc(C)c([N+](=O)[O-])c2C)c2ccccc2n1`: the inhibition was -7.05% (inactive).

On to `Oc1cccnc1CCc1ccccc1`, for which the inhibition is -10.6% (inactive).

As to `CCOC(=O)c1sc(NC(=O)c2ccc(C)o2)nc1C`, the inhibition is 2.75% (inactive).

With `CCCn1nnc(NC(=O)c2cccnc2Cl)n1`, the inhibition was 7.01% (inactive).

Consider `Cc1cc(NC(=O)CSc2nc(C3CCCCC3)nc3ccccc23)no1`, for which the inhibition was 7.18% (inactive).

Take `Nc1c(-c2ccccc2)cnc2cc(-c3ccccc3)nn12`: the inhibition was 4.02% (inactive).

On to `Cc1ccc(-c2nc3cnccn3c2Nc2ccccc2)o1`, for which the inhibition was 9.96% (inactive).

As for `Cc1ccn2c(NCc3ccccc3)c(-c3cccs3)nc2c1`, the inhibition was 6.23% (inactive).

Regarding `CCOc1ccccc1NC(=O)NC1(C(=O)N2CCOCC2)CCCCC1`, the inhibition is -10.7% (inactive).

Consider `O=C(CSc1nnc(-c2ccc(O)cc2)n1Cc1ccco1)c1cccs1`, for which the inhibition was 2.2% (inactive).

Turning to `O=C(CSCc1ccco1)c1cccs1`, the inhibition was -1.66% (inactive).

As for `O=S(=O)(c1cccc2cccnc12)N1CCN(Cc2ccc3c(c2)OCO3)CC1`, the inhibition is -5.89% (inactive).

With `Cc1[nH]c2ccccc2c1/C=N/NC(=O)CNC(=O)COc1ccccc1`, the inhibition is 10% (inactive).

With `COc1ccc(OC)c(-c2nc(CN3CCCCC3c3cccnc3)c(C)o2)c1` (configuration not stated), the inhibition was -0.43% (inactive).

Take `COc1ccc(-c2noc(CN3CCCCC3c3nccn3C)n2)cc1` (configuration not stated): the inhibition was 6.82% (inactive).

On to `CC(C)N(Cc1nccn1C)C(=O)CCc1nnc(CCCc2ccccc2)o1`, for which the inhibition was -2.35% (inactive).

Take `COc1nc(N(c2ccccc2)c2ccccc2)nc(-n2ccnc2)n1`: the inhibition is 25.8% (inactive).

For the compound `c1ccc(N(c2ccccc2)c2nc(-n3ccnc3)nc(-n3ccnc3)n2)cc1`, the inhibition is -4.28% (inactive).

`c1ccc(-c2nc(NC3CC3)nc(-n3ccnc3)n2)cc1`: the inhibition was -0.68% (inactive).

On to `Nc1nc(N2CCCCC2)nc(N(c2ccccc2)c2ccccc2)n1`, for which the inhibition is 1.26% (inactive).

Turning to `c1ccc(-c2nc(-n3ccnc3)nc(-n3ccnc3)n2)cc1`, the inhibition is 3.02% (inactive).

As for `c1ccc(-c2ccc(CN3CCN(c4ncccn4)CC3)cc2)cc1`, the inhibition was -1.29% (inactive).

For the compound `C=CCNc1nc(-c2ccccc2)nc(-n2ccnc2)n1`, the inhibition is 16.6% (inactive).

On to `CCCCNc1nc(N(C)c2ccccc2)nc(-n2ccnc2)n1`, for which the inhibition was 51.3% (inactive).

As for `Cc1nccc(-c2sc(-c3cccs3)nc2C)n1`, the inhibition was 2.12% (inactive).

For `COc1ccc(N2C(=O)N(Cc3ccccc3F)c3ccccc3S2(=O)=O)cc1`, the inhibition is 6.95% (inactive).

Turning to `CCCCNC(=O)c1ccc(SCC(=O)N(CC)CC)c([N+](=O)[O-])c1`, the inhibition was 0.05% (inactive).

As for `Brc1ccc(Oc2ncc(CN3CCN(c4ccccc4)CC3)s2)cc1`, the inhibition is 2.17% (inactive).

Regarding `Cc1ccc(-c2cn(-c3ccc(OC(F)F)cc3)c3[n+]2CCCCC3)cc1`, the inhibition was -4.29% (inactive).

With `O=C(Cn1nc(-c2nn(CC(=O)c3ccccc3)c3[n+]2CCCCC3)[n+]2c1CCCCC2)c1ccccc1`, the inhibition was 6.97% (inactive).

Take `O=C(O)CCCC(=O)NNC(=O)c1cccc(Br)c1`: the inhibition is 0.6% (inactive).

As for `CCOc1cc(CNCCc2ccc(S(N)(=O)=O)cc2)cc(Cl)c1OCc1ccccc1`, the inhibition is 58.8% (inactive).

On to `COc1cc(CNCc2ccccc2)cc(Cl)c1OC`, for which the inhibition is 4.65% (inactive).

With `O=C(O)c1ccc(COc2ccccc2/C=C2\NC(=O)N(Cc3ccccc3F)C2=O)cc1`, the inhibition was -2.79% (inactive).

Take `CN=C(Nc1ccccc1)SC1CC(=O)N(c2ccc(C(=O)OC)cc2)C1=O` (configuration not stated): the inhibition was -2.27% (inactive).

On to `CN=C(Nc1ccccc1OC)SC1CC(=O)N(c2ccc(C(=O)OC)cc2)C1=O` (configuration not stated), for which the inhibition was 7.4% (inactive).

On to `COc1ccc(N=Cc2c(O)n(Cc3ccccc3)c(=S)[nH]c2=O)c(OC)c1`, for which the inhibition was 6.73% (inactive).

`O=C(CSc1nnc(-c2cccnc2)n1-c1ccccc1)NCc1ccc2c(c1)OCO2`: the inhibition was 6.03% (inactive).

On to `CC(Oc1ccc(Cl)cc1Cl)c1ccn[nH]1` (configuration not stated), for which the inhibition is 2.27% (inactive).

Take `O=C(O)CCC(=O)NN1C(=O)c2ccccc2NC1c1ccco1` (configuration not stated): the inhibition was -6.39% (inactive).

As to `CC(=O)Nc1ccc2[nH]c3ccccc3c2c1`, the inhibition is 10.6% (inactive).

`COc1ccc(NC(=O)c2cc3ccc4c5ccccc5[nH]c4c3cc2O)cc1`: the inhibition is 2.53% (inactive).

On to `CC(OC(=O)c1ccccc1O)C(=O)Nc1cccc(Cl)c1` (configuration not stated), for which the inhibition was 3.01% (inactive).

With `CCC(Sc1nc(C)cc(=O)[nH]1)C(=O)Nc1nnc(C)s1` (configuration not stated), the inhibition is -7.53% (inactive).

With `CCOc1ccc2nc(NC(=O)c3ccoc3C)sc2c1`, the inhibition is 8.64% (inactive).

As to `CCOc1ccc2nc(NC(=O)C3=NNC(=O)CC3)sc2c1`, the inhibition was 46.3% (inactive).

As for `CCOc1ccc2nc(NC(=O)c3cccnc3)sc2c1`, the inhibition was 3.09% (inactive).

On to `CCOC(=O)Cc1nnc(NC(=O)C(CC)Sc2nc(C)cc(=O)[nH]2)s1` (configuration not stated), for which the inhibition is -0.83% (inactive).

On to `CCOc1ccc2nc(NC(=O)Nc3ccccc3)sc2c1`, for which the inhibition is 1.1% (inactive).

With `c1ccc(CNC2=NCCCCC2)cc1`, the inhibition is -3.52% (inactive).

With `COCCN(CC(=O)NC1CCCCC1)C(=O)CSc1nc2ccccc2o1`, the inhibition was -4.79% (inactive).

Consider `CC(C)N1C(=O)c2ccc(C(=O)O)cc2C1=O`, for which the inhibition was 2.62% (inactive).

Regarding `CCOC(=O)C1=C(C)NC(=S)N(C=O)C1c1ccccc1` (configuration not stated), the inhibition was 6.03% (inactive).

On to `Cc1ccc(SCC(=O)NCc2cccnc2)cc1`, for which the inhibition was -4.12% (inactive).

`O=c1[nH]c2ccccc2c2nc3ccccn3c12`: the inhibition was -1.5% (inactive).

As for `O=c1[nH]c2ccccc2c(O)c1O`, the inhibition is -3.51% (inactive).

With `Cc1ccc(-c2nc(CS(=O)CC(=O)NCc3ccccc3)c(C)o2)cc1` (configuration not stated), the inhibition was 3.18% (inactive).

Consider `CS(=O)(=O)N1CCC(C(=O)Nc2ccc(Oc3ccccc3)cc2)CC1`, for which the inhibition was 2.66% (inactive).

With `O=C(Nc1ccc(Cc2ccc(NC(=O)C3CC3)cc2)cc1)C1CC1`, the inhibition was 7.74% (inactive).

On to `O=C(Nc1ccc(N2CCOCC2)cc1)C1CC1`, for which the inhibition is -4.12% (inactive).

As to `O=C(Nc1ccc(Oc2ccc(NC(=O)C3CCCO3)cc2)cc1)C1CCCO1` (configuration not stated), the inhibition was -8.27% (inactive).

Consider `COc1ccc(NC(=O)C2CCCO2)cc1` (configuration not stated), for which the inhibition is -10% (inactive).

As to `O=C(Nc1ccc(Nc2ccccc2)cc1)C1CC1`, the inhibition was -4.99% (inactive).

Regarding `O=C(CCc1n[nH]c(=O)[nH]c1=O)N1CCCCC1`, the inhibition is -1.04% (inactive).

With `COc1cc(C(O)P(=O)(OCC(C)C)c2ccc(N(C)C)cc2)cc(OC)c1OC` (configuration not stated), the inhibition was -2.15% (inactive).

In the case of `CCCc1[nH]nc2c1C(c1ccc(OCCN3CCOCC3)c(OC)c1)C(C#N)=C(N)O2` (configuration not stated), the inhibition is -0.42% (inactive).

On to `CCC(CO)Nc1nc(CN2CCCCC2)nc2scc(-c3ccccc3)c12` (configuration not stated), for which the inhibition was 7.81% (inactive).

As to `CN1CCN(c2nc(-c3cccnc3)nc3scc(-c4ccccc4)c23)CC1`, the inhibition is -0.01% (inactive).

Consider `CC1CCCN(c2nc(-c3cccnc3)nc3scc(-c4ccccc4)c23)C1` (configuration not stated), for which the inhibition was 10.2% (inactive).

Take `OCC1CCCN(c2nc(CN3CCCCC3)nc3scc(-c4ccccc4)c23)C1` (configuration not stated): the inhibition was 1.65% (inactive).

On to `CCCn1nc(C(=O)Nc2nnc(CC)s2)c2ccccc2c1=O`, for which the inhibition was -9.02% (inactive).

On to `CC1CN(C(=O)N(C)C)CCN1C(=O)N(C)C` (configuration not stated), for which the inhibition is -15.9% (inactive).

Regarding `CC(=O)c1c(-c2ccc(Cl)cc2Cl)noc1C`, the inhibition was 2.75% (inactive).

With `COc1cc(NC(=O)c2ccc(OC)c([N+](=O)[O-])c2)ccc1NC(=O)c1ccco1`, the inhibition is -4.07% (inactive).

Consider `COc1ccccc1NC(=S)N(Cc1ccco1)Cc1cc2cc(C)c(C)cc2[nH]c1=O`, for which the inhibition was 6.98% (inactive).

As for `Cc1ccc(S(=O)(=O)Nc2nc3cc(C)c(C)cc3[nH]2)cc1`, the inhibition was 8.1% (inactive).

As to `Cn1c(SCC(=O)N2CCCC2)nc2ccccc21`, the inhibition is 3.37% (inactive).

With `O=C(NCc1ccco1)c1cc2n(n1)C(C(F)(F)F)CC(c1ccc(F)cc1)N2` (configuration not stated), the inhibition was 42% (inactive).

On to `O=C(NCc1ccco1)c1cnn2c1NC(c1ccccc1)CC2C(F)(F)F` (configuration not stated), for which the inhibition was 2.86% (inactive).

For `CCCn1cc(NC(=O)c2cc3n(n2)C(C(F)(F)F)CC(c2ccccc2)N3)cn1` (configuration not stated), the inhibition is 0.85% (inactive).

As for `Cc1c(CNC(=O)c2cnn3c2NC(c2ccccc2)CC3C(F)(F)F)cnn1C` (configuration not stated), the inhibition is -9.25% (inactive).

Turning to `Cc1nn(C)cc1CNC(=O)c1cnn2c1NC(c1ccc(Br)cc1)CC2C(F)(F)F` (configuration not stated), the inhibition was 3.8% (inactive).

For `O=C(NCc1cccc(Cl)c1)c1cnn2c1NC(c1ccco1)CC2C(F)(F)F` (configuration not stated), the inhibition was 6.69% (inactive).

Turning to `O=C(NCc1ccco1)c1cc2n(n1)C(C(F)(F)F)CC(c1ccc(Br)cc1)N2` (configuration not stated), the inhibition was 74.2% (inactive).

Take `O=C(O)c1cc2n(n1)C(C(F)(F)F)CC(c1ccccc1)N2` (configuration not stated): the inhibition was -8.1% (inactive).

Take `Nc1nnc(CCCCCCCCCCc2nnc(N)s2)s1`: the inhibition is -1.56% (inactive).

For `CC(C)(C)n1nc2c(c1NC(=O)COc1ccc(Cl)cc1)CS(=O)(=O)C2`, the inhibition was 1.01% (inactive).

As for `CCN(C(=O)COC(=O)/C=C/c1ccc(S(=O)(=O)N2CCc3ccccc32)cc1)C1CCS(=O)(=O)C1` (configuration not stated), the inhibition is -3.11% (inactive).

On to `Cc1c(Cl)cccc1S(=O)(=O)N1CCC(C(=O)NNC(=O)C2CC2)CC1`, for which the inhibition was 0.53% (inactive).

As to `CCOC(=O)c1c(C)[nH]c(C(C)=O)c1C`, the inhibition was -0.35% (inactive).

For the compound `COC(=O)c1ccc(C2C(C(C)=O)=C(O)C(=O)N2CCO)cc1` (configuration not stated), the inhibition is -1.96% (inactive).

Regarding `COc1cccc(NC(=O)N[C@@H](Cc2ccccc2)C(=O)O)c1`, the inhibition is 1.84% (inactive).

As for `CN(C)c1ccnc(SCc2ccccc2Cl)c1C#N`, the inhibition is 11.8% (inactive).

In the case of `COc1cccc(C2CC(C(F)(F)F)n3ncc(C(=O)NCc4ccco4)c3N2)c1` (configuration not stated), the inhibition was 3.27% (inactive).

`Cc1ccc(C2CC(C(F)(F)F)n3ncc(C(N)=O)c3N2)cc1` (configuration not stated): the inhibition was -4.41% (inactive).

Regarding `Nc1nc(Cn2nnc(-c3ccccc3Cl)n2)nc(N2CCOCC2)n1`, the inhibition is -0.22% (inactive).
